# Test results published in PubChem BioAssay (Tox21).
# Records with an inconclusive call do not appear. Entries that show only a call come without a potency. The source made the active and inactive calls. Unless noted, calls come from the whole dose curve; as a rule, active = well fitted cell-killing curve with a large enough effect in the repeat runs; inconclusive = weak or mixed curves, or effect the other way; inactive = no such curve, though single readings can be large or run the other way.
# Assay: qHTS assay for small molecule activators of the heat shock response signaling pathway - cell viability counter screen (AID 743209); note: nearly all actives have a fitted effect of over 50% in size; note: potency is the fitted concentration of half-maximal effect
# Conditions: HSE-bla HeLa viability, CellTiter-Glo luminescence, 5 h; series mostly up to 62.6 µM
# Summary of the method: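 Readout: CellTiter-Glo luminescence, 30 min at room temperature. System: HSE-bla HeLa cells, 1500/well, plated overnight. Treatment: compounds in DMSO, 5 h at 37 C.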
row,Structure (SMILES),Potency
1,CCCCCCCCCCCCCCCCCC[N+](C)(C)Cc1ccccc1,27.8 µM (active)
2,COc1ccc(C(=O)/C(Br)=C\C(=O)O)cc1,inactive
3,CC1=C(/C=C/C(C)=C/C=C/C(C)=C/C=O)C(C)(C)CCC1,34.5 µM (active)
4,Oc1ccc(C2(c3ccc(O)cc3)CC3CC2C2CCCC32)cc1 (stereo unspecified),52.8 µM (active)
5,O=C1c2c(O)ccc(Nc3ccc(CCO)cc3)c2C(=O)c2c([N+](=O)[O-])ccc(O)c21,inactive
6,COc1cc(-c2ccc(N=C=O)c(OC)c2)ccc1N=C=O,inactive
7,Cc1nc(-c2ccc3c(c2)CCN(CCC2CCC(NC(=O)/C=C/c4ccc(F)cc4)CC2)CC3)no1 (stereo unspecified),inactive
8,CC[C@H]1O[C@]2(CC[C@@H]1C)C[C@@H]1C[C@@H](C/C=C(\C)C[C@@H](C)/C=C/C=C3\CO[C@@H]4[C@H](O)C(C)=C[C@@H](C(=O)O1)[C@]34O)O2,6.85 µM (active)
9,CCN(C(=O)c1cc(C)cc(OC[C@H](C)Nc2ccncc2)c1)C(C)C,inactive
10,OCCCCCCCCCCCCBr,inactive
11,Oc1ccc2cc(SSc3ccc4cc(O)ccc4c3)ccc2c1,inactive
12,O=[N+]([O-])c1ccccc1Nc1ccccc1,inactive
13,O=C1C=CC(=O)N1c1ccc(Cc2ccc(N3C(=O)C=CC3=O)cc2)cc1,17.4 µM (active)
14,O=C(O)c1c(Cl)cccc1Cl,inactive
15,Cc1cc(O)c(C(C)(C)C)cc1C(C)(C)C,43.6 µM (active)
16,CSc1ccc(/C=C2/C(C)=C(CC(=O)O)c3cc(F)ccc32)cc1,inactive
17,O=C(OCC1CO1)C1CCCCC1C(=O)OCC1CO1 (stereo unspecified),inactive
18,O=C1C=CC(=O)N1,20 µM (active)
19,CCC(Cl)C(Cl)C(Cl)CC(Cl)C(Cl)C(C)Cl (stereo unspecified),inactive
20,CC(=O)SC[C@@H](Cc1ccccc1)C(=O)NCC(=O)OCc1ccccc1,inactive
21,Cc1cc(C2CCCCC2)n(O)c(=O)c1,inactive
22,CCC1=C[C@@H]2CN(C1)Cc1c([nH]c3ccccc13)[C@@](C(=O)OC)(c1cc3c(cc1OC)N(C)[C@H]1[C@@](O)(C(=O)OC)[C@H](OC(C)=O)[C@]4(CC)C=CCN5CC[C@]31[C@@H]54)C2,inactive

# Assay: qHTS assay for small molecule activators of the heat shock response signaling pathway (AID 743210; active = well fitted activation curve with a large enough effect in the signal ratio in the repeat runs, with a control signal flat, not every such curve was filed as active; the % refers to the signal ratio;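 note: HeLa cells with beta-lactamase reporter driven by heat shock elements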)
# Conditions: HeLa HSE-bla reporter, beta-lactamase ratio, 5 h; series mostly up to 62.6 µM
# Summary of the method: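 Quantitative high-throughput format using an engineered HeLa line in which heat shock response elements drive beta-lactamase; after 5 h with compound, cells received a B/G FRET substrate and fluorescence was read.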
row,Structure (SMILES),Potency
1,COc1cc(-c2ccc(N=C=O)c(OC)c2)ccc1N=C=O,inactive
2,O=C(O)c1c(Cl)cccc1Cl,inactive
3,CC(=O)SC[C@@H](Cc1ccccc1)C(=O)NCC(=O)OCc1ccccc1,inactive
4,CCC1=C[C@@H]2CN(C1)Cc1c([nH]c3ccccc13)[C@@](C(=O)OC)(c1cc3c(cc1OC)N(C)[C@H]1[C@@](O)(C(=O)OC)[C@H](OC(C)=O)[C@]4(CC)C=CCN5CC[C@]31[C@@H]54)C2,inactive
